From PubChem BioAssay (Tox21) come the findings set out here.

A short description of experiment [1]: qHTS assay for small molecules that induce genotoxicity in human embryonic kidney cells expressing luciferase-tagged ATAD5 (AID 651632). Note: nearly all actives have a fitted effect of over 15% in size. In short, it runs like this:
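HEK293T cells carrying luciferase-tagged ATAD5 were given compound or DMSO vehicle and incubated 16 hr at 37C, 5% CO2. Luciferase activity was read after 30 min at room temperature with Amplite; a rise signals genotoxic stress.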

Experiment [2] can be described thus: qHTS assay for small molecule agonists of the p53 signaling pathway - cell viability (AID 651633; calls by dose curve;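 note: p53RE-bla HCT reporter cells with a stable beta-lactamase p53 reporter; nearly all actives have a fitted effect of over 30% in size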). The gist of the method:
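p53RE-bla cells were treated with compound for 16 hours at 37 C. Cytotoxicity was then measured as CellTiter-Glo luminescence after 30 min at room temperature.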
Background: qHTS replaces the single test concentration by a dilution series.

The nature of experiment [3]: qHTS assay for small molecules that induce genotoxicity in human embryonic kidney cells expressing luciferase-tagged ATAD5 - cell viability (AID 651634; calls by dose curve; note: nearly all actives have a fitted effect of over 25% in size). The gist of the method:
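HEK293T cells carrying luciferase-tagged ATAD5, 2,000 cells/well, exposed to compound for 15.5 hr at 37C. Viability read as live-cell protease activity by CellTiter-Fluor fluorescence after 30 min at 37C.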

Experiment [4] in a line: qHTS assay for small molecule disruptors of the mitochondrial membrane potential - cell viability (AID 720634; calls by dose curve;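 note: human HepG2 liver cancer cells; nearly all actives have a fitted effect of over 20% in size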). In short, it runs like this: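 HepG2 cells, 2,000 per well, attached overnight, then treated 1 hr at 37 C, 5% CO2. Viability read as ATP by CellTiter-Glo luminescence after 30 min at room temperature. Read in the same wells as the m-MPI membrane-potential dye assay.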

The nature of experiment [5]: qHTS assay for small molecule disruptors of the mitochondrial membrane potential (AID 720635). Note: potency is the fitted concentration of half-maximal effect. The gist of the method: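 HepG2 cells exposed to compound 1 hr at 37C, then Mito-MPS dye 30 min. Ratio read of aggregate (540/590 nm) versus monomer (490/535 nm) fluorescence.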
A short description of experiment [6]: qHTS assay to test for compound auto fluorescence at 590 nm (red) in HepG2 cells (AID 720674). The gist of the method:
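Fluorescence at 590 nm emission following 540 nm excitation was recorded from HepG2 wells one hour after compound transfer, with DMSO-only wells as vehicle and Rose Bengal sodium equivalency as the scale.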

The nature of experiment [7]: qHTS assay to test for compound auto fluorescence at 535 nm (green) in HepG2 cells (AID 720675).
Experiment [8] is described as follows: qHTS assay to test for compound auto fluorescence at 460 nm (blue) in HEK293 cells (AID 720678). The gist of the method: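 Measured: blue fluorescence (Ex 405/Em 460 nm) of compound-treated HEK293 cells, incubated overnight at 37C with 5% CO2 and scaled to triamterene equivalents.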
Experiment [9] can be described thus: qHTS assay to test for compound auto fluorescence at 590 nm (red) in HEK293 cells (AID 720679). In short, it runs like this:
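Using HEK293 cells at 2,000 per well, the screen added 23 nL of each compound after cell attachment and incubated overnight (37C, 5% CO2). The plate reader then captured red-label fluorescence, Ex/Em 540/590nm.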

The nature of experiment [10]: qHTS assay to test for compound auto fluorescence at 535 nm (green) in HEK293 cells (AID 720680).
Experiment [11] in a line: qHTS assay to test for compound auto fluorescence at 460 nm (blue) in HEK293 cell free culture (AID 720681). In short, it runs like this: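 Compounds were added to cell-free DMEM with 10% FBS and fluorescence read directly. The blue channel used 405 nm excitation and 460 nm emission, with triamterene as the reference fluorophore.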
A short description of experiment [12]: qHTS assay to test for compound auto fluorescence at 535 nm (green) in HEK293 cell free culture (AID 720682). In short, it runs like this: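 Green-channel intensity (Ex/Em 485/535 nm) was recorded from compound-treated wells containing only DMEM with 10% FBS. Fluorescein provided the equivalency standard.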
Experiment [13] in a line: qHTS assay to test for compound auto fluorescence at 590 nm (red) in HEK293 cell free culture (AID 720683). In short, it runs like this: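 Cell-free wells of DMEM with 10% FBS received compound, and intrinsic fluorescence was read at excitation/emission 540/590 nm. Values expressed as equivalence to Rose Bengal sodium.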
Experiment [14] in a line: qHTS assay to test for compound auto fluorescence at 590 nm (red) in HepG2 cell free culture (AID 720684). In short, it runs like this:
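Compounds are added to culture medium (MEM, 10% FBS) lacking cells, then fluorescence is read at excitation 540 nm, emission 590 nm, with Rose Bengal sodium as the equivalency standard.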

The nature of experiment [15]: qHTS assay to test for compound auto fluorescence at 460 nm (blue) in HepG2 cell free culture (AID 720685). The gist of the method:
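Compound (23 nL) or DMSO pinned into cell-free MEM with 10% FBS; blue fluorescence read at 405/460 nm excitation/emission, expressed as auto-fluorescence equivalency to triamterene.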

Experiment [16] is described as follows: qHTS assay to test for compound auto fluorescence at 535 nm (green) in HepG2 cell free culture (AID 720686).
Experiment [17] is described as follows: qHTS assay to test for compound auto fluorescence at 460 nm (blue) in HepG2 cells (AID 720687). In short, it runs like this: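 HepG2 cells in MEM with 10% FBS, attached overnight at 37 C, were exposed to compound or DMSO for 1 hr at 37 C, 5% CO2. Blue fluorescence was read at 405/460 nm, with triamterene as reference fluorophore.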
Experiment [18] deals with Glucocorticoid receptor (Homo sapiens) (UniProt P04150). In words: qHTS assay to identify small molecule agonists of the glucocorticoid receptor (GR) signaling pathway (AID 720691; active = well fitted activation curve with a large enough effect in the signal ratio in the repeat runs, not every such curve was filed as active; the % refers to the signal ratio; note: potency is the fitted concentration of half-maximal effect). The settings on record: GR-bla HeLa, beta-lactamase reporter ratio, 18 h; activation: at 62.4 µM (top of the series) unless noted. In short, it runs like this:
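GR-bla HeLa cells carrying a GRE-driven beta-lactamase reporter, exposed to compounds for 18 h at 37 C. Reporter activation read as fluorescence after 2 h with LiveBLAzer B/G FRET substrate at room temperature.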

Experiment [19] can be described thus: qHTS assay for small molecule agonists of the p53 signaling pathway (AID 651631; calls by dose curve; note: nearly all actives have a fitted effect of over 15% in size). In short, it runs like this: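 We treat p53RE-bla HCT-116 cells with compounds for 16 h at 37 °C, add LiveBLAzer B/G FRET substrate for 2 h at room temperature, and measure fluorescence intensity.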
Experiment [20] addresses Glucocorticoid receptor (Homo sapiens) (UniProt P04150). In words: qHTS assay to identify small molecule antagonists of the glucocorticoid receptor (GR) signaling pathway (AID 720692; active = well fitted inhibition curve with a large enough effect in the signal ratio in the repeat runs, not every such curve was filed as active; the % refers to the signal ratio). The gist of the method: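 GR-bla HeLa cells carrying a GRE-driven beta-lactamase reporter received compound after 4 h plating, then dexamethasone (5 nM final). After 18 h at 37C, the FRET substrate was loaded for 2 h at room temperature and fluorescence read.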

Molecules are shown by their SMILES. Unmarked numbers belong to inactive results. Records with an inconclusive call do not appear. Activity calls are given as the source filed them. Unless noted, calls come from the whole dose curve; as a rule, active = well fitted curve in the direction sought with a large enough effect in the repeat runs; inconclusive = weak or mixed curves; inactive = no such curve, though single readings can be large; an effect the other way counts as inactive or inconclusive.

Glucocorticoid receptor (Homo sapiens), sequence (P04150 whole entry, looked up): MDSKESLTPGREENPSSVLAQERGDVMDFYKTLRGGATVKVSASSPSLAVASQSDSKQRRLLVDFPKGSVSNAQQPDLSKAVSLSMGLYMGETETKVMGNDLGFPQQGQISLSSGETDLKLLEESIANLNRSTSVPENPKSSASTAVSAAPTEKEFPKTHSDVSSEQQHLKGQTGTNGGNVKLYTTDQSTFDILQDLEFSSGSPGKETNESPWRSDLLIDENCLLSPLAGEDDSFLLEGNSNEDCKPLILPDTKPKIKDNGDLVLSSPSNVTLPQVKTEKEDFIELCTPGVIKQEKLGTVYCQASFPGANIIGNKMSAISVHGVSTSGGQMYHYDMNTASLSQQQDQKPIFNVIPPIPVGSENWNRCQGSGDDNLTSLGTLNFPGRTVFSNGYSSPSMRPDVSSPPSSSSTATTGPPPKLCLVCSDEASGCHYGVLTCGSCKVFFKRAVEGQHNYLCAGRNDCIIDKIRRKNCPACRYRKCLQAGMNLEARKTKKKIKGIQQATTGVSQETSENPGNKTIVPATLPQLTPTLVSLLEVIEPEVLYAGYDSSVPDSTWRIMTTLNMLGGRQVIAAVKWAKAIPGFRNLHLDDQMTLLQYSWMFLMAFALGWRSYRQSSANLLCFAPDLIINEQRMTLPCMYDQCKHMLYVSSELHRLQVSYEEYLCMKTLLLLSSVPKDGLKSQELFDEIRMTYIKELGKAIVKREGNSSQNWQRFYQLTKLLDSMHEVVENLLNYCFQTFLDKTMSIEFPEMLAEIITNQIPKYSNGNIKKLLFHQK

Regarding `Cc1cccc(C)c1NC(=O)CN(CC(=O)O)CC(=O)O`, the Potency entry in [1], in experiment [2], in experiment [3], in [4], in experiment [5] and in experiment [6] was “inactive” each time. The Potency entry in [7], in experiment [9], in experiment [13], in experiment [14], in experiment [16] and in [18] was “inactive” throughout. For the same molecule, the outcome in experiment [8], in experiment [10], in experiment [11], in experiment [12], in experiment [15] and in experiment [17] was inactive.
In the case of `CCC(=O)O[C@]1(C(=O)CCl)[C@@H](C)C[C@H]2[C@@H]3CCC4=CC(=O)C=C[C@]4(C)[C@@]3(F)[C@@H](O)C[C@@]21C`, the Potency entry in experiment [1], in experiment [2], in experiment [3], in experiment [4], in [6] and in [7] was “inactive” each time. The Potency result in experiment [9], in [13], in experiment [14] and in experiment [16] was “inactive” in each case. For the same molecule, the Potency is 23.7 µM (active) in experiment [5] and 0.0006 µM (active) in [18]. Moreover, the result in experiment [8], in experiment [10], in [11], in experiment [12] and in [17] was inactive.
In the case of `CCCn1cnc2c1c(=O)n(CCCCC(C)=O)c(=O)n2C`, the Potency entry in [19], in experiment [2], in [3], in [4], in experiment [5] and in experiment [7] was “inactive” throughout. Moreover, the Potency result in experiment [9], in experiment [13], in experiment [14], in experiment [16], in experiment [18] and in experiment [20] was “inactive” each time. The outcome in [8], in experiment [10], in [11], in [12], in experiment [15] and in experiment [17] was inactive.
On to `CC1=CC[C@H](C(C)C)C=C1`, for which the Potency entry in [19], in [1], in [3], in experiment [6], in experiment [7] and in experiment [14] was “inactive” in each case. Further, the Potency result in experiment [16] was “inactive”. Also, the call in experiment [8], in experiment [10], in [11], in experiment [12] and in [17] was inactive.
In the case of `CCCCO`, the Potency entry in experiment [19], in experiment [3], in experiment [4], in experiment [5], in experiment [6] and in experiment [7] was “inactive” throughout. Moreover, the Potency entry in [9], in [13], in experiment [14] and in [16] was “inactive” throughout. In addition, the outcome in [8], in experiment [10], in [11], in experiment [12] and in experiment [17] was inactive.
On to `C[N+]1(C)CCC(OC(=O)C(O)(c2ccccc2)C2CCCC2)C1` (stereo not drawn), for which the Potency entry in [1], in experiment [2], in [3], in [4], in experiment [5] and in experiment [7] was “inactive” throughout. Further, the Potency result in experiment [9], in experiment [14], in experiment [16] and in experiment [18] was “inactive” in each case. In addition, the molecule was called inactive in experiment [8], in experiment [10], in experiment [11], in [12], in experiment [15] and in experiment [17].
In the case of `CCCCCCCCCCCc1ccccc1`, the Potency entry in experiment [1], in [2], in [3], in experiment [4], in experiment [6] and in experiment [7] was “inactive” each time. Moreover, the Potency result in experiment [9], in experiment [13], in experiment [14], in experiment [16] and in experiment [18] was “inactive” throughout. In addition, the call in experiment [8], in experiment [10], in experiment [11], in experiment [12], in [15] and in [17] was inactive.
As to `CC(=O)[O][Al]`, the Potency entry in experiment [19], in [2], in experiment [3], in experiment [4], in [6] and in experiment [7] was “inactive” throughout. Besides, the Potency entry in [13], in [14] and in experiment [16] was “inactive” in each case. The outcome in experiment [8], in experiment [10], in [11], in experiment [12], in experiment [15] and in experiment [17] was inactive.
